# This is a sample that favours compounds with a hit; in the whole collection about 3.1% have one here.
# TrxR1 substrate = substrates of rat thioredoxin reductase 1 | purified TrxR1 substrate turnover, NADPH consumption readout | Potency, µM (highest dose often 114 µM), without a hit: top-dose activity change, negative = substrate turnover | hit rate 0.01% among 390,000 | AID 588456; note: potency is the fitted concentration of half-maximal effect; % is set by controls: 0 for no effect and ±100 for the full control effect; nearly all actives have a fitted effect of over 50% in size
#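 Rat TrxR1, dispensed at 90 nM, was prereduced with 400 uM NADPH (final) for 5 min at ~22 deg C, then incubated with compound 15 min before 400 uM selenite. A first-read NADPH fluorescence drop versus no-compound background flagged substrates.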
# Mito fusion act = inhibitors of mitochondrial division or activators of mitochondrial fusion | Potency, µM (titrated, usually from 46.1 µM), inactives show at the top dose growth rescue (activation), usual class: activators | S. cerevisiae fusion-defective mutant growth rescue, CellTiterGlo 48 h | hit rate 0.23% among 320,000; note: potency is the fitted concentration of half-maximal effect; % of control where 0% means no effect; nearly all actives have a fitted effect of over 45% in size
#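 Yeast fusion mutant, YPEG (non-fermentable carbon), compound, 48 h at 37C non-permissive; CellTiterGlo added, 10 min RT, luminescence read. Rescued growth = division inhibition.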
# A549 viability = A549 cytotoxicity, counter-screen for Nrf2 inhibitors. Potency, µM (titrated, usually from 46 µM), without a hit: top-dose activity change, negative = cytotoxicity, hits mostly inhibitors. A549 ARE-Fluc cells, CellTiter-Fluor viability, 18-24 h. hit rate 0.16% among 390,000. AID 504648; note: potency is the fitted concentration of half-maximal effect; % is set by controls: 0 for no effect and ±100 for the full control effect
#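 Cytotoxicity counterscreen: CellTiter-Fluor fluorescence was measured in A549 ARE_Fluc cells after 18-24 h of compound exposure in a concentration series. The subsequent BugLite luminescent read reports ARE-luciferase activity.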
# Nrf2 block = blocks Nrf2 signaling; A549 ARE-Fluc reporter, luciferase luminescence, 18-24 h; Potency, µM (series often up to 46 µM), inactives show at the top dose activity change, negative = inhibition, usual class: inhibitors; hit rate 2.1% among 360,000; note: potency is the fitted concentration of half-maximal effect; % is set by controls: 0 for no effect and ±100 for the full control effect; nearly all actives have a fitted effect of over 60% in size
#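 In this cell-based qHTS, ARE-driven firefly luciferase in A549 cells reports Nrf2 activity; the luminescent signal after BugLite lysis is the measured value, with a prior CellTiter-Fluor read for cell health.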
# IDH1 R132H inh = blocks human mutant IDH1 R132H enzyme. O75874. IDH1-R132H enzyme, NADPH consumption, diaphorase/resazurin fluorescence. Potency, µM (highest dose often 76.6 µM), for inactives: top-dose activity change, negative = inhibition, usual class: inhibitors. hit rate 0.093% among 390,000; note: potency is the fitted concentration of half-maximal effect; % is set by controls: 0 for no effect and ±100 for the full control effect; nearly all actives have a fitted effect of over 65% in size
#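 IDH1-R132H (0.5 ug/mL dispensed) in pH 7.5 Tris buffer was preincubated 30 min with compound, then given a substrate mix of 0.016 mM NADPH and 2 mM alpha-KG for 80 min at room temperature; remaining NADPH was read by diaphorase/resazurin fluorescence.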
# TrxR1 inh-1 = blocks rat thioredoxin reductase 1. O89049. recombinant rTrxR1, NADPH fluorescence consumption, selenite substrate. Potency, µM (series often up to 114 µM), without a hit: at the top dose activity change, negative = inhibition, most hits filed as inhibitors. hit rate 1% among 390,000. AID 588453; note: potency is the fitted concentration of half-maximal effect; % is set by controls: 0 for no effect and ±100 for the full control effect; nearly all actives have a fitted effect of over 65% in size
#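 Rat TrxR1 (90 nM in the dispensed reagent) was pre-reduced with 400 uM NADPH for 5 min at room temperature, then incubated with compound for 15 min. After 400 uM selenite was added, NADPH fluorescence (Ex 340/Em 450 nm) was followed for 8 min.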
# TRb SRC2 Alpha = confirmation of human TRb-SRC2 interaction inhibitors; hit rate 50% among 30; shares compounds with TrxR1 inh-1; Potency, µM; AID 2444; AlphaScreen TRb LBD-SRC2 peptide binding, luminescence; calls by dose curve
# Target sequence (P10828 whole entry, looked up, the tested form may be a part): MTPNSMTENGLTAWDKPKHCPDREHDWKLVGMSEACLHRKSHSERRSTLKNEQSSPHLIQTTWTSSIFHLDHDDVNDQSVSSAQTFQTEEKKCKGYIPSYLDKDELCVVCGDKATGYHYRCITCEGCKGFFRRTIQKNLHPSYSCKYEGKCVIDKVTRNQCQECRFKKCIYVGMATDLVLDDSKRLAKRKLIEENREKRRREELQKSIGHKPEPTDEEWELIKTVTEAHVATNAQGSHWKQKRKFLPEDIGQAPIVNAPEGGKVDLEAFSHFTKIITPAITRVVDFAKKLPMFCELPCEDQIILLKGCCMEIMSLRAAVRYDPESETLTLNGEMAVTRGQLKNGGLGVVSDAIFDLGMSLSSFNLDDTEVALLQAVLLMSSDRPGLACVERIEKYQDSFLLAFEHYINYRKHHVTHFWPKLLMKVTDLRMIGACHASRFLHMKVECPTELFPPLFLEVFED
# HepG2 tox = reduces HepG2 viability in TRb-SRC2 counter-screen. shares compounds with TrxR1 inh-1. HepG2 viability, ATP luminescence (CellTiter-Glo), 72 h. Potency, µM. hit rate 50% among 40. AID 2447; calls by dose curve
# AR SRC2 FP = selectivity of TRb-SRC2 inhibitors: human androgen receptor-SRC2 inhibition. AR-LBD Tx-SRC2-3 fluorescence polarization, 3 h. AID 2448. 25 tested, under 10 active. calls only. shares compounds with TrxR1 inh-1; call rule not given here
# PPARg-DRIP2 inh = selectivity of TRb-SRC2 inhibitors: human PPARgamma coactivator binding inhibition. shares compounds with TrxR1 inh-1. PPARg LBD / Texas Red DRIP-2 peptide, fluorescence polarization, 3 h. Potency, µM. 25 tested, under 10 active; calls by dose curve
# VDR SRC2 FP = disrupts human vitamin D receptor binding to SRC2 peptide | VDR LBD/SRC2-3 peptide, fluorescence polarization, 3 h | shares compounds with TrxR1 inh-1 | AID 2455 | 25 tested, under 10 active | Potency, µM; calls by dose curve
# GR inh = inhibits human glutathione reductase in TrxR1 counterassay. AID 652020. shares compounds with TrxR1 inh-1. 55 tested, under 10 active. activity change, negative = inhibition, % at 57.1 µM. purified GR, DTNB reduction absorbance 405 nm kinetic
# TrxR1 inh-2 = validation of rat thioredoxin reductase 1 inhibitors; shares compounds with TrxR1 inh-1; recombinant TrxR1, NADPH fluorescence consumption, selenite substrate; Potency, µM, most hits filed as inhibitors; hit rate 50% among 55; AID 652023
# TrxR1 insulin MOA = TrxR1 inhibition in insulin mechanism assay | hit rate 20% among 55 | TrxR1 Trx-coupled insulin reduction, NADPH absorbance 340 nm | shares compounds with TrxR1 inh-1 | Potency, µM;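 active = compounds with a measured potency under 100 micromolar; inconclusive = filed, but no rule given; inactive = potency at or above that, or unmeasurable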
# TrxR1 inh-3 = rat thioredoxin reductase 1 inhibition, DTNB assay; shares compounds with TrxR1 inh-1; purified TrxR1, DTNB reduction, A412; Potency, µM; hit rate 90% among 55; AID 652256;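 active = a half-inhibiting concentration could be measured and was below 100 µM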
# Active calls of the source: *; i = inactive; ? = inconclusive; nt = no result shown; [ ] = remark or other dose. Unless noted, calls come from the whole dose curve; as a rule, active = well fitted curve in the direction sought with a large enough effect; inconclusive = small, poorly fitted or top-dose-only effect, or another doubt; inactive = no such curve, though single readings can be large; an effect the other way counts as inactive or inconclusive.
SMILES,TrxR1 substrate,Mito fusion act,A549 viability,Nrf2 block,IDH1 R132H inh,TrxR1 inh-1,GR inh,TrxR1 inh-2,TrxR1 insulin MOA,TrxR1 inh-3,others
CC(C)OC(=O)c1cn(-c2ccccc2)nc1-c1ccco1,8.0%,3.2%,0.7%,-9.7%,-0.5%,5.01µM*,-12.7,?,i,2.48µM*,
COc1cc(O)c(C(CCN2CCCC(C)C2)c2ccc3c(c2)OCO3)c(OC)c1 (stereo unspecified),-2.0%,-13.2%,-7.8%,6.4%,-8.6%[38.3 µM],11.4%[57.1 µM],nt,nt,nt,nt,
CNC(=O)C1CCN(Cc2cc3ccccc3n2Cc2cccc(C)c2)CC1,-8.7%[57.1 µM],nt,1.2%,nt,39.2%,-1.3%[57.1 µM],nt,nt,nt,nt,
COc1cc(C(CC(=O)Nc2ccc(F)cc2F)N2Cc3ccccc3C2=O)cc(OC)c1OC (stereo unspecified),-2.5%,nt,1.3%,-28.8%,-6.1%,9.2%,nt,nt,nt,nt,
Cc1cc2nc(Sc3c([N+](=O)[O-])nc(C)n3Cc3ccccc3)[nH]c2cc1C,-8.0%,-3.9%,-4.5%,?,4.4%,7.08µM*,-11.2,2.99*,32µM*,0.013µM*,
CN(C)c1ccc(C2CCc3ccccc3N2C(=O)c2ccccc2)cc1 (stereo unspecified),5.6%,nt,nt,nt,nt,9.9%[0.0914 µM],nt,nt,nt,nt,
CS(=O)(=O)c1ccc(C(=O)OCC(=O)N2CCCCC2)cc1[N+](=O)[O-],nt,nt,nt,nt,nt,nt,nt,nt,nt,nt,HepG2 tox=20.8µM*
O=C(COC(=O)c1cc([N+](=O)[O-])ccc1F)NC1C2CC3CC(C2)CC1C3 (stereo unspecified),nt,nt,nt,nt,nt,nt,nt,nt,nt,nt,TRb SRC2 Alpha=i;HepG2 tox=i;AR SRC2 FP=i;PPARg-DRIP2 inh=i;VDR SRC2 FP=i
CCC(=O)Nc1cccc(NC(=S)NC(=O)c2cccc(C)c2)c1,-4.6%,14.7%,8.2%,?,-6.9%,11.2µM*,1.4,5.97*,i,1.34µM*,
CCOc1cc(CNc2ccc(N3CCCC3)cc2)cc(Cl)c1OC,-12.8%,1.2%,?,?,19.3%,3.55µM*,-6.1,?,i,8µM*,
Cc1cccc(N2CCN(c3cc(C)nc4nnnn34)CC2C)c1 (stereo unspecified),-3.0%,1.3%,-4.1%,7.5%,-0.2%,31.6µM*,1.4,?,84µM*,0.108µM*,
CCCCCC/C=C/c1ccc(OC)c(C2C3C=CCC(C)C3C(=O)N2Cc2ccccc2)c1 (stereo unspecified),-1.3%,nt,-2.3%,9.2%,nt,7.0%,nt,nt,nt,nt,
O=C(COC(=O)c1cc([N+](=O)[O-])ccc1Cl)NC1C2CC3CC(C2)CC1C3 (stereo unspecified),nt,nt,nt,nt,nt,nt,nt,nt,nt,nt,TRb SRC2 Alpha=i;HepG2 tox=i;AR SRC2 FP=i;PPARg-DRIP2 inh=i;VDR SRC2 FP=i
Cc1ccc(Cn2ncc3c4sc(C)cc4n(C)c3c2=O)cc1,nt,nt,-4.8%,4.9%,nt,nt,nt,nt,nt,nt,
CCCn1c(N)c(C(c2ccc(OC)cc2)N2CCN(c3ccccc3)CC2)c(=O)[nH]c1=O (stereo unspecified),8.2%[57.1 µM],-1.7%,-1.7%,nt,0.8%,10µM*,1.2,?,i,0.173µM*,
Cc1nc2ccccc2c(=O)n1CCc1ccccc1,2.4%,10.1%,7.8%,?,0.0%,20.3%,nt,nt,nt,nt,
COc1ccc(C(=O)c2cn(Cc3ccc(C)cc3)c3cc4c(cc3c2=O)OCO4)cc1,-0.2%,nt,?,-5.9%,-11.5%,0.1%,nt,nt,nt,nt,
COc1cc(C(c2nnnn2C2CCCC2)N2CCc3ccccc3C2)ccc1O (stereo unspecified),6.8%[57.1 µM],1.6%,-0.7%,15.7%,-2.4%,2µM*,-3.4,2.12*,i,0.71µM*,
CCOC(=O)c1[nH]c(C)c(CCC(=O)Nc2c(C)cc(C)cc2C)c1C,-0.3%[57.1 µM],nt,14.7%,nt,18.5%,14.3%[57.1 µM],nt,nt,nt,nt,
CCCOc1cccc(C(=O)NC(=S)Nc2ccc(N3CCN(C)CC3)cc2)c1,-4.9%,1.5%,1.3%,1.6%,-1.4%,79.4µM*,-10.9,5.32*,i,i,
Fc1ccc(CSc2ncnc3nc[nH]c23)cc1,7.3%,24.0%,-1.9%,-3.5%,-3.1%,17.2%,nt,nt,nt,nt,
Cc1ccc(Cc2nc3ccccc3nc2SCC(=O)NCCc2ccccc2)cc1,-2.7%[57.1 µM],nt,2.7%,nt,-12.0%,13.9%[57.1 µM],nt,nt,nt,nt,
C[S+](=O)([O-])c1ccc(C(=O)OCC(=O)NC2C3CC4CC(C3)CC2C4)cc1 (stereo unspecified),nt,nt,nt,nt,nt,nt,nt,nt,nt,nt,TRb SRC2 Alpha=i;HepG2 tox=i;AR SRC2 FP=i;PPARg-DRIP2 inh=i;VDR SRC2 FP=i
Clc1cccc(-c2cc3nc4c(c(NCc5ccco5)n3n2)CCCC4)c1,29.7%,-17.0%,-23.3%,?,7.3%,12.5%,nt,nt,nt,nt,

# Source: PubChem (National Center for Advancing Translational Sciences (NCATS))
